# Where “and” joins values, the source holds several entries; their conditions need not be identical. Equal values may be shown once. Out of some 5,500 compounds screened, about 2,000 (36%) were called active. Another 18% or so got no clear call; they are omitted. No stated cut-off is given here; in the data, active means normalized growth mostly below about 0.91 (no sharp cut-off); inconclusive means no clear call, values can overlap the other calls; inactive means mostly above about 0.92. The list shows a part of the results.
# Test: chemical genetic growth profiling, strain panel (AID 1159580);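 further: tested at 20 µM; growth read once vehicle control cultures reached saturation at 30 °C; 1 = growth at the plate median or of vehicle wells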
# Settings: S. cerevisiae deletion strains, growth OD
smiles,measurement,setting,value
C=C1C(=O)O[C@@H]2C[C@@]3(C)CCC[C@H](C)C3=C[C@H]12,normalized growth,"locus YAL013W, strain DEP1, stronger effect = lower value",0.933 (inactive)
same,normalized growth,"locus YAL021C, strain ccr4, stronger effect = lower value",0.849 (active)
same,normalized growth,"locus YAL026C, strain drs2, stronger effect = lower value",0.718 (active)
same,normalized growth,"locus YAL030W, strain snc1, stronger effect = lower value",0.882 (active)
same,normalized growth,"locus YBL061C, strain skt5, stronger effect = lower value",0.901 (active)
same,normalized growth,"locus YBR009C, strain hhf1, stronger effect = lower value",0.733 (active)
same,normalized growth,"locus YBR021W, strain FUR4, stronger effect = lower value",1.05 (inactive)
same,normalized growth,"locus YBR023C, strain chs3, stronger effect = lower value",0.886 (active)
same,normalized growth,"locus YBR171W, strain sec66, stronger effect = lower value",0.837 (active)
same,normalized growth,"locus YBR229C, strain ROT2, stronger effect = lower value",0.943 (inactive)
same,normalized growth,"locus YBR231C, strain swc5, stronger effect = lower value",0.572 (active)
same,normalized growth,"locus YBR279W, strain paf1, stronger effect = lower value",0.88 (active)
same,normalized growth,"locus YCL011C, strain gbp2, stronger effect = lower value",0.822 (active)
same,normalized growth,"locus YCL016C, strain dcc1, stronger effect = lower value",0.849 (active)
same,normalized growth,"locus YCL029C, strain bik1, stronger effect = lower value",0.949 (inactive)
same,normalized growth,"locus YCL061C, strain MRC1, stronger effect = lower value",0.881 (active)
same,normalized growth,"locus YCL069W, strain vba3, stronger effect = lower value",0.876 (active)
same,normalized growth,"locus YCR088W, strain abp1, stronger effect = lower value",0.896 (active)
same,normalized growth,"locus YDL005C, strain med2, stronger effect = lower value",0.937 (inactive)
same,normalized growth,"locus YDL035C, strain GPR1, stronger effect = lower value",0.895 (inactive)
same,normalized growth,"locus YDL040C, strain nat1, stronger effect = lower value",0.899 (active)
same,normalized growth,"locus YDL074C, strain BRE1, stronger effect = lower value",0.72 (active)
same,normalized growth,"locus YDL101C, strain DUN1, stronger effect = lower value",0.85 (active)
same,normalized growth,"locus YDL134C, strain PPH21, stronger effect = lower value",0.848 (active)
same,normalized growth,"locus YDL185W, strain tfp1, stronger effect = lower value",0.94 (inactive)
same,normalized growth,"locus YDL192W, strain arf1, stronger effect = lower value",0.758 (active)
same,normalized growth,"locus YDR001C, strain nth1, stronger effect = lower value",0.897 (active)
same,normalized growth,"locus YDR069C, strain doa4, stronger effect = lower value",0.779 (active)
same,normalized growth,"locus YDR101C, strain arx1, stronger effect = lower value",0.945 (inactive)
same,normalized growth,"locus YDR137W, strain rgp1, stronger effect = lower value",0.267 (active)
same,normalized growth,"locus YDR150W, strain NUM1, stronger effect = lower value",0.925 (inactive)
same,normalized growth,"locus YDR159W, strain sac3, stronger effect = lower value",0.71 (active)
same,normalized growth,"locus YDR162C, strain NBP2, stronger effect = lower value",0.699 (active)
same,normalized growth,"locus YDR195W, strain ref2",1.16 [resistant] (active)
same,normalized growth,"locus YDR297W, strain sur2, stronger effect = lower value",0.855 (active)
same,normalized growth,"locus YDR318W, strain mcm21, stronger effect = lower value",0.814 (active)
same,normalized growth,"locus YDR334W, strain swr1, stronger effect = lower value",0.442 (active)
same,normalized growth,"locus YDR335W, strain msn5, stronger effect = lower value",0.875 (active)
same,normalized growth,"locus YDR388W, stronger effect = lower value",0.869 (active)
same,normalized growth,"locus YDR392W, strain spt3, stronger effect = lower value",0.127 (active)
same,normalized growth,"locus YDR502C, strain sam2, stronger effect = lower value",0.833 (active)
same,normalized growth,"locus YEL003W, strain gim4, stronger effect = lower value",0.715 (active)
same,normalized growth,"locus YEL037C, strain rad23, stronger effect = lower value",0.907 (active)
same,normalized growth,"locus YEL061C, strain CIN8 (second series), stronger effect = lower value",0.88 (active)
same,normalized growth,"locus YEL061C, strain CIN8, stronger effect = lower value",0.916 (active)
same,normalized growth,"locus YER015W, strain faa2, stronger effect = lower value",0.855 (active)
same,normalized growth,"locus YER016W, strain bim1, stronger effect = lower value",0.911 (active)
same,normalized growth,"locus YER110C, stronger effect = lower value",0.836 (active)
same,normalized growth,"locus YER111C, strain swi4, stronger effect = lower value",0.911 (inactive)
same,normalized growth,"locus YER155C, strain BEM2 (second series), stronger effect = lower value",0.585 (active)
same,normalized growth,"locus YER155C, strain BEM2, stronger effect = lower value",0.71 (active)
same,normalized growth,"locus YER167W, strain BCK2, stronger effect = lower value",0.906 (inactive)
same,normalized growth,"locus YFR010W, strain ubp6, stronger effect = lower value",0.862 (active)
same,normalized growth,"locus YGL078C, strain dbp3, stronger effect = lower value",0.981 (inactive)
same,normalized growth,"locus YGL086W, strain mad1, stronger effect = lower value",0.89 (active)
same,normalized growth,"locus YGL167C, strain pmr1, stronger effect = lower value",0.848 (active)
same,normalized growth,"locus YGL173C, strain kem1, stronger effect = lower value",0.888 (active)
same,normalized growth,"locus YGL227W, strain vid30, stronger effect = lower value",0.912 (active)
same,normalized growth,"locus YGL240W, strain doc1, stronger effect = lower value",0.599 (active)
same,normalized growth,"locus YGL248W, strain PDE1, stronger effect = lower value",0.799 (active)
same,normalized growth,"locus YGL253W, strain hxk2, stronger effect = lower value",0.742 (active)
same,normalized growth,"locus YGR135W, strain pre9, stronger effect = lower value",0.801 (active)
same,normalized growth,"locus YGR252W, strain gcn5, stronger effect = lower value",0.864 (inactive)
same,normalized growth,"locus YHR013C, strain ard1, stronger effect = lower value",0.616 (active)
same,normalized growth,"locus YHR027C, strain rpn1, stronger effect = lower value",0.874 (active)
same,normalized growth,"locus YHR030C, strain SLT2, stronger effect = lower value",0.927 (inactive) and 1.01 (inactive)
same,normalized growth,"locus YHR079C, strain IRE1 (second series), stronger effect = lower value",0.936 (inactive)
same,normalized growth,"locus YHR079C, strain IRE1, stronger effect = lower value",0.986 (inactive)
same,normalized growth,"locus YHR094C, strain hxt1, stronger effect = lower value",0.942 (inactive)
same,normalized growth,"locus YHR129C, strain ARP1, stronger effect = lower value",0.852 (active)
same,normalized growth,"locus YHR142W, strain chs7, stronger effect = lower value",0.787 (active)
same,normalized growth,"locus YHR200W, strain rpn10, stronger effect = lower value",0.876 (active)
same,normalized growth,"locus YIL066C, strain RNR3, stronger effect = lower value",0.756 (active)
same,normalized growth,"locus YIL073C, strain SPO22, stronger effect = lower value",0.717 (inactive)
same,normalized growth,"locus YIL125W, strain kgd1, stronger effect = lower value",0.953 (inactive)
same,normalized growth,"locus YIR030C, strain dcg1, stronger effect = lower value",0.903 (active)
same,normalized growth,"locus YJL092W, strain hpr5, stronger effect = lower value",0.904 (active)
same,normalized growth,"locus YJL095W, strain BCK1 (second series), stronger effect = lower value",0.894 (active)
same,normalized growth,"locus YJL095W, strain BCK1, stronger effect = lower value",0.753 (active) and 1.01 (inactive)
same,normalized growth,"locus YJL115W, strain asf1, stronger effect = lower value",0.88 (active)
same,normalized growth,"locus YJL129C, strain trk1, stronger effect = lower value",0.76 (active)
same,normalized growth,"locus YJL134W, strain LCB3, stronger effect = lower value",0.934 (inactive)
same,normalized growth,"locus YJL154C, strain vps35, stronger effect = lower value",0.921 (inactive)
same,normalized growth,"locus YJL164C, strain tpk1, stronger effect = lower value",0.809 (active)
same,normalized growth,"locus YJL166W, strain qcr8, stronger effect = lower value",0.654 (active)
same,normalized growth,"locus YJL168C, strain set2, stronger effect = lower value",0.951 (inactive)
same,normalized growth,"locus YJL187C, strain SWE1 (second series), stronger effect = lower value",0.875 (inactive)
same,normalized growth,"locus YJL187C, strain SWE1, stronger effect = lower value",0.903 (active)

# From PubChem BioAssay AID1159580 (chemical genetic matrix, 2015)
